The campaign covered roughly 5,500 compounds. About 2,000 (36%) were called active. Not shown: some 18% with an inconclusive outcome. No stated cut-off is given here; in the data, active means normalized growth mostly below about 0.91 (no sharp cut-off); inconclusive means no clear call, values can overlap the other calls; inactive means mostly above about 0.92. Some of the results follow.
Experiment: chemical genetic growth profiling, strain panel (AID 1159580);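 further: tested at 20 µM; growth read once vehicle control cultures reached saturation at 30 °C; 1 = growth at the plate median or of vehicle wells; lower values mean less growth of the strain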
Conditions: S. cerevisiae deletion strains, growth OD

Measured: normalized growth

CNNC
inactive: locus YAL013W, strain DEP1, active compounds read low 1.01 | locus YAL021C, strain ccr4, active compounds read low 1.01 | locus YAL026C, strain drs2, active compounds read low 1.02 | locus YAL030W, strain snc1, active compounds read low 1.02 | locus YBL061C, strain skt5, active compounds read low 1 | locus YBR009C, strain hhf1, active compounds read low 1.01 | locus YBR021W, strain FUR4, active compounds read low 1.04 | locus YBR023C, strain chs3, active compounds read low 1 | locus YBR171W, strain sec66, active compounds read low 0.995 | locus YBR229C, strain ROT2, active compounds read low 1.01 | locus YBR231C, strain swc5, active compounds read low 1.01 | locus YBR279W, strain paf1, active compounds read low 1.02 | locus YCL011C, strain gbp2, active compounds read low 1.01 | locus YCL016C, strain dcc1, active compounds read low 1.04 | locus YCL029C, strain bik1, active compounds read low 1.01 | locus YCL069W, strain vba3, active compounds read low 1.01 | locus YCR088W, strain abp1, active compounds read low 1.01 | locus YDL005C, strain med2, active compounds read low 0.987 | locus YDL035C, strain GPR1, active compounds read low 1.02 | locus YDL040C, strain nat1, active compounds read low 1 | locus YDL074C, strain BRE1, active compounds read low 1.07 | locus YDL101C, strain DUN1, active compounds read low 1.03 | locus YDL134C, strain PPH21, active compounds read low 1.02 | locus YDL185W, strain tfp1, active compounds read low 1.01 | locus YDL192W, strain arf1, active compounds read low 0.995 | locus YDR001C, strain nth1, active compounds read low 1.02 | locus YDR069C, strain doa4, active compounds read low 1.02 | locus YDR101C, strain arx1, active compounds read low 0.989 | locus YDR137W, strain rgp1, active compounds read low 1.04 | locus YDR150W, strain NUM1, active compounds read low 1 | locus YDR159W, strain sac3, active compounds read low 0.991 | locus YDR162C, strain NBP2, active compounds read low 1.03 | locus YDR195W, strain ref2 0.981 | locus YDR297W, strain sur2, active compounds read low 1 | locus YDR318W, strain mcm21, active compounds read low 0.997 | locus YDR334W, strain swr1, active compounds read low 1.01 | locus YDR335W, strain msn5, active compounds read low 1.01 | locus YDR388W, active compounds read low 0.994 | locus YDR392W, strain spt3, active compounds read low 1.01 | locus YDR502C, strain sam2, active compounds read low 1.01 | locus YEL003W, strain gim4, active compounds read low 1.01 | locus YEL037C, strain rad23, active compounds read low 1.02 | locus YEL061C, strain CIN8 (second series), active compounds read low 1.01 | locus YEL061C, strain CIN8, active compounds read low 1.01 | locus YER015W, strain faa2, active compounds read low 1.01 | locus YER016W, strain bim1, active compounds read low 1.01 | locus YER110C, active compounds read low 0.996 | locus YER111C, strain swi4, active compounds read low 1 | locus YER155C, strain BEM2 (second series), active compounds read low 1.04 | locus YER155C, strain BEM2, active compounds read low 1.03 | locus YER167W, strain BCK2, active compounds read low 1.02 | locus YFR010W, strain ubp6, active compounds read low 0.993 | locus YGL078C, strain dbp3, active compounds read low 1 | locus YGL086W, strain mad1, active compounds read low 1.01 | locus YGL167C, strain pmr1, active compounds read low 0.998 | locus YGL173C, strain kem1, active compounds read low 0.987 | locus YGL227W, strain vid30, active compounds read low 1.01 | locus YGL240W, strain doc1, active compounds read low 0.995 | locus YGL248W, strain PDE1, active compounds read low 1.02 | locus YGL253W, strain hxk2, active compounds read low 1 | locus YGR078C, strain PAC10, active compounds read low 1.04 | locus YGR135W, strain pre9, active compounds read low 1.01 | locus YGR229C, strain SMI1, active compounds read low 1.02 | locus YGR252W, strain gcn5, active compounds read low 0.955 | locus YHR013C, strain ard1, active compounds read low 1.02 | locus YHR027C, strain rpn1, active compounds read low 1.02 | locus YHR030C, strain SLT2, active compounds read low 1.02 | locus YHR079C, strain IRE1 (second series), active compounds read low 1 | locus YHR094C, strain hxt1, active compounds read low 0.998 | locus YHR129C, strain ARP1, active compounds read low 1.02 | locus YHR142W, strain chs7, active compounds read low 1.04 | locus YHR200W, strain rpn10, active compounds read low 1 | locus YIL066C, strain RNR3, active compounds read low 1.01 | locus YIL073C, strain SPO22, active compounds read low 0.998 | locus YIL125W, strain kgd1, active compounds read low 0.99 | locus YIR030C, strain dcg1, active compounds read low 1.01 | locus YJL092W, strain hpr5, active compounds read low 1.03 | locus YJL095W, strain BCK1 (second series), active compounds read low 1.01 | locus YJL095W, strain BCK1, active compounds read low 1.05 | locus YJL115W, strain asf1, active compounds read low 0.994 | locus YJL129C, strain trk1, active compounds read low 1.01 | locus YJL134W, strain LCB3, active compounds read low 1.02 | locus YJL154C, strain vps35, active compounds read low 1.02 | locus YJL164C, strain tpk1, active compounds read low 0.996 | locus YJL166W, strain qcr8, active compounds read low 0.997 | locus YJL168C, strain set2, active compounds read low 1 | locus YJL187C, strain SWE1 (second series), active compounds read low 1.02 | locus YJR043C, strain POL32, active compounds read low 0.998
